# PubChem BioAssay (NCATS)
# Unmarked numbers belong to inactive results. Inconclusive results are not listed. Entries that show only a call come without a potency. Calls of active or inactive are those of the source. Unless noted, calls come from the whole dose curve; as a rule, active = well fitted curve in the direction sought with a large enough effect; inconclusive = small, poorly fitted or top-dose-only effect, or another doubt; inactive = no such curve, though single readings can be large; an effect the other way counts as inactive or inconclusive.
# Assays:
# [1] = target: Rap guanine nucleotide exchange factor 3 (Homo sapiens) (UniProt O95398); test: Confirmatory qHTS for agonist of cAMP-regulated guanine nucleotide exchange factor 3 (EPAC1) (AID 1645881);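 note: EPAC1 catalysed release of BODIPY-GDP from Rap1B seen as fluorescence loss; nearly all actives have a fitted effect of over 75% in size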
# Chain of Rap guanine nucleotide exchange factor 3 (Homo sapiens) (O95398 whole entry, looked up): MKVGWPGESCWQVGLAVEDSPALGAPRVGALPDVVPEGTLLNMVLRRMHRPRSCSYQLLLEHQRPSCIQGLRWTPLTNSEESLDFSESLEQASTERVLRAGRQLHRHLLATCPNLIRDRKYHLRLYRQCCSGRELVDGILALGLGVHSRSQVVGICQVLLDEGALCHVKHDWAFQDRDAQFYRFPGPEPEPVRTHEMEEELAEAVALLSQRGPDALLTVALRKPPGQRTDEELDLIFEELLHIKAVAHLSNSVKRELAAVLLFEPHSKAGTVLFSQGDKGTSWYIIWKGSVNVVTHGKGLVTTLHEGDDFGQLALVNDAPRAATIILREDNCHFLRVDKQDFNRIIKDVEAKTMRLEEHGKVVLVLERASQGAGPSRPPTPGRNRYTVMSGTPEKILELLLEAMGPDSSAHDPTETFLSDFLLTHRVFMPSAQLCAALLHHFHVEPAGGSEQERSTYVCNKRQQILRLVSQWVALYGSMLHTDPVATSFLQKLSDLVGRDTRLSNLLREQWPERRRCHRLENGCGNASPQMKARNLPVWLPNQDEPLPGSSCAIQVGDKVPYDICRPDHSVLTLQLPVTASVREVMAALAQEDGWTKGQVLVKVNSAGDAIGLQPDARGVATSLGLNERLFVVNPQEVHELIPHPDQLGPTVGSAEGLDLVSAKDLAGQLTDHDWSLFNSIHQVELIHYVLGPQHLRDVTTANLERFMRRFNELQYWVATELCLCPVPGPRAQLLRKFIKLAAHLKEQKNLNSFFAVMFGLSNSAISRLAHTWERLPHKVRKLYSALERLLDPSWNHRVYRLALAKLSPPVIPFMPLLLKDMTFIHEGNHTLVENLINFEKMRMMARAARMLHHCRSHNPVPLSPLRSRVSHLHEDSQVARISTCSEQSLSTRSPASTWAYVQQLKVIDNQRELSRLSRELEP
# [2] = target: Rap guanine nucleotide exchange factor 4 (Homo sapiens) (UniProt Q8WZA2); test: Confirmatory qHTS for agonist of cAMP-regulated guanine nucleotide exchange factor 4 (EPAC2) (AID 1645884);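 note: nucleotide exchange releases bodipy-GDP from Rap1 and this lowers its fluorescence; nearly all actives have a fitted effect of over 65% in size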; note: potency is the fitted concentration of half-maximal effect
# Chain of Rap guanine nucleotide exchange factor 4 (Homo sapiens) (Q8WZA2 whole entry, looked up): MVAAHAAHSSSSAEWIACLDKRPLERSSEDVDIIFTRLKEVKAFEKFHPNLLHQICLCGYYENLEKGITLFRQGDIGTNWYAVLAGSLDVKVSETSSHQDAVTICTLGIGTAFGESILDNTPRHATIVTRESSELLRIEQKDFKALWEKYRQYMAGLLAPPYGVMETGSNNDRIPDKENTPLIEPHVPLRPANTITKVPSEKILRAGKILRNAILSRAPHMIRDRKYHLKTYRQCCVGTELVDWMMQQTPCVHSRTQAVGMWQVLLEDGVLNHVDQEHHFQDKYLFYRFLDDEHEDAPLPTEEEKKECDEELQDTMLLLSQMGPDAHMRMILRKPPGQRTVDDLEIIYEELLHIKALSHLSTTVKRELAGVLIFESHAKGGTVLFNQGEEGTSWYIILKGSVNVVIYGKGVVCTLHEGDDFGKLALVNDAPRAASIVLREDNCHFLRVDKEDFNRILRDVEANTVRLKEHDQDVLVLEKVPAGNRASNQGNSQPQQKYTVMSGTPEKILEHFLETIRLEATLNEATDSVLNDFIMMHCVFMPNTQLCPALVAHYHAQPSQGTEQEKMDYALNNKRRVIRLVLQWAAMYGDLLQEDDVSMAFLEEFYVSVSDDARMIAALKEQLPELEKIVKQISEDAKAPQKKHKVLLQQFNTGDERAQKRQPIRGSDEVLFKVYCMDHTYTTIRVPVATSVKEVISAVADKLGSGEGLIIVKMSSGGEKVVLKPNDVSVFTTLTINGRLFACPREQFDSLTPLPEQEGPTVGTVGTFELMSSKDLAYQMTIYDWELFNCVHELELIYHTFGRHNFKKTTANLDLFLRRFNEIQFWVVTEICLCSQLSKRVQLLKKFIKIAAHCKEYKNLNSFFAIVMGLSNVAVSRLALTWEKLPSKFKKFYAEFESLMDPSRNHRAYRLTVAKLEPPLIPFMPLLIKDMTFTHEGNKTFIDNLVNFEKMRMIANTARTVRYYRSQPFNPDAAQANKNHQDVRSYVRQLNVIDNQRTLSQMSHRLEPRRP
# [3] = target: Rap guanine nucleotide exchange factor 3 (Homo sapiens) (UniProt O95398); test: Counterscreen qHTS for antagonist of cAMP-regulated guanine nucleotide exchange factor 3 (EPAC1) (AID 1645888);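 note: fluorescence loss as bound BODIPY-GDP is released from Rap1B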
# How it was run: (§1)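 Rap1B–BODIPY-GDP (250 nM) with 50 uM GDP; compounds pin-transferred to 9.74 nM–152 uM final (activator) or from 7.32 nM upwards (inhibitor). Fluorescence Ex/Em 480/540 nm read at 5 and 30 min, then after adding cAMP or buffer, at room temperature.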
# [4] = target: Rap guanine nucleotide exchange factor 4 (Homo sapiens) (UniProt Q8WZA2); test: Confirmatory qHTS for antagonist of cAMP-regulated guanine nucleotide exchange factor 4 (EPAC2) (AID 1645885); note: nearly all actives have a fitted effect of over 25% in size; note: potency is the fitted concentration of half-maximal effect
# [5] = target: Rap guanine nucleotide exchange factor 3 (Homo sapiens) (UniProt O95398); test: Counterscreen qHTS for agonist of cAMP-regulated guanine nucleotide exchange factor 3 (EPAC1) (AID 1645889); note: nearly all actives have a fitted effect of over 40% in size
# How it was run: as §1
# [6] = target: Lysosomal acid glucosylceramidase (Homo sapiens) (UniProt P04062); test: Glucocerebrosidase-p2 (AID 348; in the data active = potency below about 10 µM; note: potency is the fitted concentration of half-maximal effect); conditions: purified GBA, blue fluorogenic substrate, 40 min
# Chain of Lysosomal acid glucosylceramidase (Homo sapiens) (P04062 whole entry, looked up): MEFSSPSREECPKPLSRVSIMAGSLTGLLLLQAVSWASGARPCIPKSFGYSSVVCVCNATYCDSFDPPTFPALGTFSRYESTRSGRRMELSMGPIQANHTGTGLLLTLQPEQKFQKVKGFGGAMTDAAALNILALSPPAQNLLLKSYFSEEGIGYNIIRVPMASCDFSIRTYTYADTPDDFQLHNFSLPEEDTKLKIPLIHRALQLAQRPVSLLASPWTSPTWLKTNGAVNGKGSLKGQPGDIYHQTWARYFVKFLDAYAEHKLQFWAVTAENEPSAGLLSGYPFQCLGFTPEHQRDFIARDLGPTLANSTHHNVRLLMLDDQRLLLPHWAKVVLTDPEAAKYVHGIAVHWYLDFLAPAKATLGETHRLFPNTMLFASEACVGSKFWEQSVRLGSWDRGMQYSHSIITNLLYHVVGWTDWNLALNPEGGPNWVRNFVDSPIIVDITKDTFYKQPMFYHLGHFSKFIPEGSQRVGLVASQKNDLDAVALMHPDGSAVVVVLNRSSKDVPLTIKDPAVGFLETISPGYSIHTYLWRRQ
# How it was run: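 Normal human glucocerebrosidase (0.2 nM) with blue fluorogenic substrate (80 uM final) in citrate/phosphate pH 5.9 with 10mM sodium taurocholate, 0.01% tween-20; 40 min RT, NaOH/glycine stop; fluorescence Ex 365/Em 440; AC50 from a titration from 0.6 nM upwards.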
# [7] = AP1 Signaling Pathway (AID 357; active = well fitted curve in either direction with a large enough effect, not every such curve was filed as active); conditions: ME-180 (cervical carcinoma) AP-1-bla reporter, EGF-induced, beta-lactamase ratio, 5 h; at 7.69 µM (top of the series) unless noted
# How it was run: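 AP-1-bla ME-180 cells with beta-lactamase reporter under AP-1 response element, stimulated with EC50 EGF; compounds titrated, 5 hours at 37 degrees Celsius. CCF4 read at 460/530 nm ratio; positive and negative modulators judged by AC50.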
# [8] = target: Cytochrome P450 1A2 (Homo sapiens) (UniProt P05177); test: p450-cyp1a2 (AID 410; calls by dose curve; note: potency is the fitted concentration of half-maximal effect)
# Chain of Cytochrome P450 1A2 (Homo sapiens) (P05177 whole entry, looked up): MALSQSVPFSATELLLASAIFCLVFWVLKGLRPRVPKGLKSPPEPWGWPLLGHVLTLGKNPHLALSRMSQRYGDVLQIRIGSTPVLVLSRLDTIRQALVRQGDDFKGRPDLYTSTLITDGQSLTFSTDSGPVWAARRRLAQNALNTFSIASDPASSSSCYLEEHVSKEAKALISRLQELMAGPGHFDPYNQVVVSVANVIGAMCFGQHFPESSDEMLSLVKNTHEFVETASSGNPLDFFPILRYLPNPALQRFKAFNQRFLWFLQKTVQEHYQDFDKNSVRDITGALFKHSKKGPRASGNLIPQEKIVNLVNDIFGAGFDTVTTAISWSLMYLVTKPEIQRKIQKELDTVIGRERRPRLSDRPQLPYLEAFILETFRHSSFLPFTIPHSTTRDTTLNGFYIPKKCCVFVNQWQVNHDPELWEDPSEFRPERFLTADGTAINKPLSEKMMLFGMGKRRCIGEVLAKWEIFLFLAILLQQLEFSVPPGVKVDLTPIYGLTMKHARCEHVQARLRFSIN
# How it was run: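 O-Demethylation of luciferin 6' methyl ether by human CYP1A2 is monitored as luciferase luminescence. Substrate sits at Km (100uM); enzyme is 20nM. Values are scaled to 57 uM furafylline as maximal inhibition.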
# [9] = Stat Signaling Pathway (AID 446; active = well fitted curve in either direction with a large enough effect, not every such curve was filed as active;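 note: ME-180 cervical cancer cells given 40 pM IL-6 alongside compound; SIE-controlled beta-lactamase reporter measured as 460/530 nm FRET emission ratio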)
# How it was run: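 Compound effects on IL-6-induced STAT reporter activity were measured in ME-180 cells. After overnight culture, cells were co-treated with 40 pM IL-6 for 5 hrs before beta-lactamase substrate loading at room temperature.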
# [10] = target: Glucocorticoid receptor (Homo sapiens) (UniProt P04150); test: GR-GFP Redistribution (AID 450;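 active = compounds whose dose series gives a full or clear partial fitted curve of increased nuclear translocation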; note: potency is the fitted concentration of half-maximal effect); conditions: U2OS GR-GFP nuclear translocation, laser cytometry, 2 h
# Chain of Glucocorticoid receptor (Homo sapiens) (P04150 whole entry, looked up, the tested form may be a part): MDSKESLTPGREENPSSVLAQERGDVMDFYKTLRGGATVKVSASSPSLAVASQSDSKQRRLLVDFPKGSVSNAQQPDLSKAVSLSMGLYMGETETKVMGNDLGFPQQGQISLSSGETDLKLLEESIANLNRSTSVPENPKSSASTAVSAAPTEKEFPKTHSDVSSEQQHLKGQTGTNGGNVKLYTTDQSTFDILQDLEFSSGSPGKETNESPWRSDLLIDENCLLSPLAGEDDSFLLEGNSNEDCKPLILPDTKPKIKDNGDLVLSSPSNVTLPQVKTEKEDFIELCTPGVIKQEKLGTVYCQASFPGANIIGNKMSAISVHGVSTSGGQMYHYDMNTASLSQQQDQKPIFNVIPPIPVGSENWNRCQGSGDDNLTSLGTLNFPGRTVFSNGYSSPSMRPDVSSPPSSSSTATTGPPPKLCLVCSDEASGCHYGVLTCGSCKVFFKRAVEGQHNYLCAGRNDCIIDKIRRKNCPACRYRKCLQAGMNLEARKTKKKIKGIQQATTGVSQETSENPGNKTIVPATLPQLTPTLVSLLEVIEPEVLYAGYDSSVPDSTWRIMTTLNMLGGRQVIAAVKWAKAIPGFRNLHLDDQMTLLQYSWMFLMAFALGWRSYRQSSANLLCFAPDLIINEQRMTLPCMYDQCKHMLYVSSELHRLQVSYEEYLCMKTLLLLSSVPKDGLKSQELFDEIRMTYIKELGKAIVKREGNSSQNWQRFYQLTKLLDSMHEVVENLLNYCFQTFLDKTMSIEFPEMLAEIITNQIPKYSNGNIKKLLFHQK
# [11] = target: Mitogen-activated protein kinase 10 (Mus musculus) (UniProt Q61831); test: JNK3 AlphaScreen Assay (AID 530; active = well fitted curve in either direction with a large enough effect, not every such curve was filed as active;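 note: kinase came from lysate of stimulated human HepG2 cells; signal reports phosphorylation of biotinylated GST-cJun 1-79 at Ser73 with 10 µM ATP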)
# How it was run: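 Activity was read by AlphaScreen after JNK3-containing HepG2 lysate (cytokine pre-activated) phosphorylated biotinylated GST-cJun with 10 uM ATP at room temperature. Phospho-Ser73 cJun antibody with Protein-A acceptor beads provided detection.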
# [12] = target: 3',5'-cyclic-AMP phosphodiesterase 4B (Homo sapiens) (UniProt Q07343); test: qHTS Assay for Inhibitors of PDE-IV (AID 607; active = well fitted activation curve with a large enough effect in the main read-out, with a control signal flat, not every such curve was filed as active)
# Chain of 3',5'-cyclic-AMP phosphodiesterase 4B (Homo sapiens) (Q07343 whole entry, looked up): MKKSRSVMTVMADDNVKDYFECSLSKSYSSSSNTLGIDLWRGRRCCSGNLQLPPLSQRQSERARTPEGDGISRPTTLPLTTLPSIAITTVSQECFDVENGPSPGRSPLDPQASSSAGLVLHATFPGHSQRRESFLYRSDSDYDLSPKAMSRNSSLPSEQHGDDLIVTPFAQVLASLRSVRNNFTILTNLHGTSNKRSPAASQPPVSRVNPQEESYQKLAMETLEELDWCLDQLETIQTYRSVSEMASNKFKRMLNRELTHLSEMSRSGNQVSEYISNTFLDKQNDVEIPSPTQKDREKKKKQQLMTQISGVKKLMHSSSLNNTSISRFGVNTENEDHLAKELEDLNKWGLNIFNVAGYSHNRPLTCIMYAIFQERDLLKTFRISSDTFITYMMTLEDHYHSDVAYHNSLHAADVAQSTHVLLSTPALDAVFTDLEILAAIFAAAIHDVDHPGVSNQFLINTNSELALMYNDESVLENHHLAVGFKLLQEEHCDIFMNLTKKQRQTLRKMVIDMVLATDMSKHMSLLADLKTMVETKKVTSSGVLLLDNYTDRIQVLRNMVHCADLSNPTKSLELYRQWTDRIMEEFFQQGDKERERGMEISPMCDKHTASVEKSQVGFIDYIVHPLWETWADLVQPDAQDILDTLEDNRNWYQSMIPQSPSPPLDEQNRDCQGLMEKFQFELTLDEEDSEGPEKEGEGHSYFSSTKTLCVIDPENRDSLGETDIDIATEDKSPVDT
# How it was run: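 ACTOne HEK293 cells carry a modified cAMP-gated CNG channel and express endogenous PDE4; plated 1000 cells/well, compounds up to 22.9 uM final. Membrane-potential dye fluorescence (ex 535/em 590) was read; parental cells received 10 uM forskolin + 100 uM RO 20-1724.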
# [13] = target: Glucocorticoid receptor (Homo sapiens) (UniProt P04150); test: GR-EFC Redistribution (AID 451; calls by dose curve; note: potency is the fitted concentration of half-maximal effect); conditions: CHO-K1 GR-EFC translocation, beta-gal luminescence, 2 h
# How it was run: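 CHO-K1 cells expressing nuclear EA and GR-ED fragments of b-gal; compounds titrated up to 46 uM final, 2 h at 37 C. GR nuclear translocation read as complemented b-gal luminescence after 1 h RT detection.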
# [14] = target: Cytochrome P450 3A4 (Homo sapiens) (UniProt P08684); test: qHTS Assay for Activators of Cytochrome P450 3A4 (AID 885); note: nearly all actives have a fitted effect of over 65% in size
# Chain of Cytochrome P450 3A4 (Homo sapiens) (P08684 whole entry, looked up): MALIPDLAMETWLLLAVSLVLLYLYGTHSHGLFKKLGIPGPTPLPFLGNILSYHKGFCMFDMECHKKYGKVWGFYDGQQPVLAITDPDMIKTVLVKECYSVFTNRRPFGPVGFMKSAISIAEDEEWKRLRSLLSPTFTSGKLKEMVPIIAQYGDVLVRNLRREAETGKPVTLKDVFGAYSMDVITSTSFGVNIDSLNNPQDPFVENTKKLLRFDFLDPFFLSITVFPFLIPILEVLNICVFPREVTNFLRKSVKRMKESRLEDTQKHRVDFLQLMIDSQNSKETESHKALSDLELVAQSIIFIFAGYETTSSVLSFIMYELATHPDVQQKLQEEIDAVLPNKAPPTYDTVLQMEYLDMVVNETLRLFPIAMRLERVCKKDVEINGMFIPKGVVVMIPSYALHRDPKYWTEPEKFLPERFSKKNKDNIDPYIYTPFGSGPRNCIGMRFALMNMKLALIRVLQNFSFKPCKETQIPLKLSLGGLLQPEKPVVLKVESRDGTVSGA
# How it was run: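 CYP3A4 activity: Luciferin-PPXE O-dealkylation, 25uM substrate, 200mM KPO4, RT throughout. Read-out is luciferase luminescence; higher values reflect activation.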
# [15] = target: Cytochrome P450 2C19 (Homo sapiens) (UniProt P33261); test: qHTS Assay for Inhibitors and Substrates of Cytochrome P450 2C19 (AID 899); note: potency is the fitted concentration of half-maximal effect; nearly all actives have a fitted effect of over 60% in size
# How it was run: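 Luminescent read-out of luciferin formed from Luciferin-H EGE (10uM, equal to KM). Enzyme 5nM in 50mM KPO4; compound added, 10 min at 37C, then NADPH regenerating system for 60 min at 37C. Full inhibition defined by 57uM ketoconazole.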
# [16] = NFAT Signaling Pathway (AID 444; active = well fitted curve in either direction with a large enough effect, not every such curve was filed as active;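 note: carbachol stimulus at about its EC50 of 1 µM final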); conditions: Jurkat NFAT-bla M1, carbachol, beta-lactamase ratio, 5 h; at 7.69 µM (top of the series) unless noted
# How it was run: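 Jurkat cells with NFAT-driven β-lactamase reporter and co-expressed M1 receptor, stimulated with carbachol (final 1 uM, ~EC50), compound titration, 5 h at 37 °C. CCF4 loaded 1 h at RT; 460/530 nm ratio gave %activity and AC50.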
# [17] = target: Tumor susceptibility gene 101 protein (Homo sapiens) (UniProt Q99816); test: qHTS Assay for Iinhibitors of HIV-1 Budding by Blocking the Interaction of PTAP/TSG101: Hit Validation (AID 651600); note: potency is the fitted concentration of half-maximal effect; nearly all actives have a fitted effect of over 70% in size
# How it was run: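 Measuring PTAP–Tsg101 interaction by FP: protein at 10 uM and fluorescent peptide at 50 nM (final), buffer 10 mM HEPES pH 7.5 with 0.15 M NaCl, 3 mM EDTA, 0.1 mM TCEP, 0.01% Tween 20; 20 min incubation, r.t.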
smiles,measurement,setting,value
C=Cc1ccc(CC2(C)C(=O)Nc3ccc(Cl)cc32)cc1 (stereo not drawn),Potency,[1],inactive
same,activation,[2],"9.02% [at 17.1 µM, percent relative to cAMP agonist control]"
same,"activity change, negative = inhibition",[3],-14.8% [at 30.8 µM]
COc1ccc(-c2nc3ccccc3nc2-c2ccccc2)cc1,Potency,[1],inactive
same,Potency,[2],inactive
same,Potency,[3],inactive
CCN(Cc1ccccc1)S(=O)(=O)c1cc2c3c(c1)CCN3C(=O)CC2,Potency,[1],inactive
same,activation,[2],"0.922% [at 17.1 µM, percent relative to cAMP agonist control]"
same,Potency,[4],inactive
same,activation,[5],-5.83% [at 30.8 µM]
CCOc1ccc2nc3cc(N=Nc4ccc(N)nc4N)ccc3c(N)c2c1,Potency,[6],> 11.4 µM
same,"activity change, negative = inhibition",[7],4.95%
same,Potency,[8],0.794 µM (active)
same,outcome,[9],inactive
same,Potency,[10],> 46 µM
same,"activity change, negative = inhibition",[11],-7.05% [at 11.4 µM]
same,Potency,[12],inactive
same,Potency,[1],inactive
same,activation,[2],"2.08% [at 17.1 µM, percent relative to cAMP agonist control]"
same,Potency,[4],inactive
NC(CSC(c1ccccc1)(c1ccccc1)c1cccc2ccccc12)C(=O)O (stereo not drawn),Potency,[1],inactive
same,activation,[2],"-1.78% [at 17.1 µM, percent relative to cAMP agonist control]"
same,Potency,[4],inactive
same,activation,[5],5.6% [at 30.8 µM]
COc1ccccc1[C@@]1(C)ON(c2ccccc2C(F)(F)F)C1=O,Potency,[1],inactive
same,Potency,[2],inactive
same,Potency,[3],inactive
CCCCOC(=O)C1=C(C)Nc2nnnn2C1c1ccccc1Cl (stereo not drawn),Potency,[1],inactive
same,Potency,[2],inactive
same,Potency,[4],inactive
same,Potency,[5],inactive
O=C(NC1(O)C(=O)c2ccccc2C1=O)c1c(Cl)cccc1Cl,Potency,[1],inactive
same,Potency,[2],inactive
same,Potency,[3],inactive
CC(=O)NC(C)(c1ccccc1)c1nc(-c2cc(F)cc(F)c2)cs1 (stereo not drawn),Potency,[1],inactive
same,Potency,[2],inactive
same,Potency,[3],inactive
COc1ccccc1N(C)S(=O)(=O)c1ccc(C(=O)NC2CCCCC2)cc1,Potency,[1],inactive
same,Potency,[2],inactive
same,Potency,[3],inactive
O=C(CN1C(=O)/C(=C2/SC(=S)N(CCS(=O)(=O)O)C2=O)c2ccccc21)Nc1cccc(Br)c1,Potency,[1],inactive
same,Potency,[2],inactive
same,Potency,[3],inactive
COc1cc(/C=N/NS(=O)(=O)c2ccc3ccccc3c2)ccc1OCc1ccc(C(=O)O)cc1,Potency,[1],inactive
same,Potency,[2],inactive
same,Potency,[3],inactive
Nc1nc(N)c(-c2cccc(C(F)(F)F)c2)c(Cc2cccc(C(F)(F)F)c2)n1,Potency,[6],> 11.4 µM
same,"activity change, negative = inhibition",[7],11.9%
same,outcome,[9],inactive
same,Potency,[10],> 46 µM
same,Potency,[13],> 9.22 µM
same,"activity change, negative = inhibition",[11],3.36% [at 11.4 µM]
same,Potency,[12],inactive
same,"activity change, positive = activation",[14],-31.2% [at 11.4 µM]
same,Potency,[15],2.51 µM (active)
same,Potency,[1],inactive
same,Potency,[2],inactive
same,Potency,[4],inactive
same,Potency,[5],inactive
Cc1cc2c(C)nc(N/N=C/c3ccc(F)cc3)nc2o1,Potency,[1],inactive
same,Potency,[2],inactive
same,Potency,[3],inactive
COC(=O)CC1(c2ccc(OC)cc2)C(=O)c2ccccc2C1=O,Potency,[1],inactive
same,Potency,[2],inactive
same,Potency,[4],inactive
same,Potency,[5],inactive
CN(C)c1ncc2ncc(=O)n(Cc3cccs3)c2n1,Potency,[6],> 11.4 µM
same,"activity change, negative = inhibition",[7],-12.8%
same,Potency,[8],1.58 µM (active)
same,"activity change, negative = inhibition",[16],-18.4%
same,outcome,[9],inactive
same,Potency,[10],> 9.22 µM
same,Potency,[13],> 46 µM
same,Potency,[11],inactive
same,outcome,[14],inactive
same,Potency,[1],inactive
same,Potency,[2],inactive
same,Potency,[4],39.3 µM (active)
CN1CCc2nc3sc(C(=O)C45CC6CC(CC(C6)C4)C5)c(N)c3cc2C1,Potency,[1],inactive
same,Potency,[2],100 µM (active)
same,Potency,[3],inactive
CCOC(=O)C1=CCN(S(=O)(=O)c2ccccc2C)C1c1ccc(Cl)c(Cl)c1 (stereo not drawn),Potency,[1],inactive
same,Potency,[2],inactive
same,Potency,[3],inactive
CCCN(CC(=O)Nc1ccccc1C)C(=O)C1CCN(c2ncnc3sc(C)c(C)c23)CC1,Potency,[1],inactive
same,Potency,[2],inactive
same,Potency,[3],inactive
CCN(CC)c1nc2ccccc2nc1C(C#N)C(=O)NCCc1ccccc1 (stereo not drawn),Potency,[17],6.51 µM (active)
same,Potency,[1],inactive
same,Potency,[2],inactive
same,Potency,[4],84.9 µM (active)
COc1cccc(S(=O)(=O)Nc2ccc3c(c2)[C@@H]2C[C@@H](CC(=O)NCc4ccc(Cl)cc4)O[C@@H](CO)[C@@H]2O3)c1,Potency,[1],inactive
same,Potency,[2],inactive
same,Potency,[4],inactive
same,Potency,[5],inactive
CC(C)n1nccc1N(Cc1ccc(Cl)cc1)S(=O)(=O)c1ccccc1,Potency,[1],inactive
same,Potency,[2],inactive
same,Potency,[3],inactive
